97 compounds from ChEMBL document CHEMBL4888484, “Replenishing the malaria drug discovery pipeline: Screening and hit evaluation of the MMV Hit Generation Library 1 (HGL1) against asexual blood stage Plasmodium falciparum ,using a nano luciferase reporter read-out” (2022) can be followed below.

Among all 4,800 compounds or so, about 420 (8.8%) showed an effect of 50% or more. Only a selection was taken, and strong results are over-represented in it overall.

This assay concerns Plasmodium falciparum. In words: Confirmatory screen in NF54 nanoGlo assay, in single point, at 2uM, 72h. Particulars: timepoint 72 hour. Type of assay: functional, Erythrocyte.
Usually % Inhibition stands for the drop in the measured response relative to a control, in per cent. Turning to `CC1=N[C@H](N2CCN(c3ccccc3)CC2)NC(O)=C1`, the “% Inhibition” value worked out at -12%.

`Cc1cc(C(=O)N(CCN(C)C)c2ccccc2)c(C)s1`: the “% Inhibition” value is given as -1%.

Consider `Cc1ccc(C(=O)Nc2ccc3c(c2)OC(C)(C)C(=O)N3)cc1`, for which the “% Inhibition” value is listed as -4%.

As for `COc1cccc(-c2nc3n(c2C(=O)Nc2cccc(Cl)c2)CCS3(=O)=O)c1`, the “% Inhibition” value came to -3%.

With `CC(C(=O)N1N=CCC1(O)C(F)(F)F)n1nc(C(F)(F)F)cc1C1CC1` (configuration not stated), the “% Inhibition” value turned out to be -1%.

As to `COc1ccc(-c2cc(C[C@H]3CNCC[C@H]3CC(=O)Nc3ccccc3)no2)cc1`, the “% Inhibition” value is on record as -7%.

Regarding `CCn1cc(CN2C(=O)C3CCCCC3C2=O)c(C)n1` (configuration not stated), the “% Inhibition” value was -3%.

Regarding `Cc1nc[nH]c1CN1CCN(C(=O)CCC(C)C)[C@H]2CS(=O)(=O)C[C@H]21`, the “% Inhibition” value stood at 0%.

Take `CCc1ccc(CS(=O)(=O)NC(=O)c2cn3ccnc3s2)cc1`: the “% Inhibition” value is on record as 6%.

Take `Clc1ccc(Cn2cc(CNCCCn3ccnc3)c3ccccc32)c(Cl)c1`: the “% Inhibition” value is recorded as 98%.

With `CCOC(=O)C(Nc1cccc(NC(C(=O)OCC)C(=O)OCC)c1)C(=O)OCC`, the “% Inhibition” value was -16%.

Take `COc1ccc(N2CCN(Cc3c(O)nc(O)c(C#N)c3C)CC2)cc1`: the “% Inhibition” value was found to be -3%.

Regarding `Cn1cncc1CC(=O)Nc1ccnc(NC(=O)OC(C)(C)C)c1`, the “% Inhibition” value stood at 96%.

`Cc1ncoc1C(=O)N1CC(F)(F)C[C@H]1Cn1cc(C(=O)N2CCOCC2)nn1`: the “% Inhibition” value is -1%.

With `COc1ccc(C)cc1NC(=O)c1nn(-c2ccccc2)c2ccccc2c1=O`, the “% Inhibition” value was 17%.

Take `c1ccc(Nc2nc(-c3ccccc3)cc(-c3ccccc3)n2)cc1`: the “% Inhibition” value was 3%.

As for `CC1C=CC2C(=O)N(CC(F)(F)F)C(=O)C2C1C(=O)N1CCC(Cc2ccccc2)CC1` (configuration not stated), the “% Inhibition” value amounted to -3%.

For the compound `Cc1cc(=O)[nH]c(-n2nc(C3CC3)cc2NC(=O)c2ccc(C(C)(C)C)cc2)n1`, the “% Inhibition” value is 57%.

Regarding `Cc1nc([C@@H]2CCCN2c2nc(C3CCCC3)ns2)no1`, the “% Inhibition” value was -6%.

As to `O=C(O)c1nccc(C(F)(F)F)c1Cl`, the “% Inhibition” value is on record as -19%.

Regarding `Cc1ccc2nc(C3CC3)cc(C(=O)N3C[C@@H](O)C[C@H]3CO)c2c1`, the “% Inhibition” value is recorded as -4%.

In the case of `N#Cc1ccc(N2CCN3C(=O)NCC3C2)nc1N1CCN2C(=O)NCC2C1` (configuration not stated), the “% Inhibition” value was -12%.

On to `CN1CCCN(c2ccnc3ccsc23)CC1`, for which the “% Inhibition” value is listed as 2%.

On to `Cc1ccnc(CNC(=O)N[C@H]2CCc3ccc(F)cc32)c1`, for which the “% Inhibition” value is given as -10%.

As to `Cc1nnc2sc(Nc3ccccc3)nn12`, the “% Inhibition” value is -2%.

In the case of `c1cc(Cn2cnc3c2CCCC3)cs1`, the “% Inhibition” value is listed as -15%.

On to `CCn1cnnc1C1CCN([C@@H](C)C(=O)Nc2ccccc2C)CC1`, for which the “% Inhibition” value was found to be -7%.

Regarding `COc1cc(OC)c(NC(=O)[C@H]2CCCN(c3nc4ccccc4[nH]c3=O)C2)cc1Cl`, the “% Inhibition” value stood at -2%.

On to `Cn1cc(C(=O)NCC2CCN(S(=O)(=O)c3cccs3)CC2)cn1`, for which the “% Inhibition” value turned out to be -2%.

For the compound `Cc1cc(NC(=O)c2ccc(COc3ccc4ccccc4c3)o2)nn1C`, the “% Inhibition” value is -3%.

As to `CCC[N+]1(CC#C[C@@](O)(c2ccccc2)C(C)(CC)CC)CCCCC1`, the “% Inhibition” value was found to be 48%.

For the compound `COCCN1CCc2c(C)nc3c(-c4ccc(OC)c(OC)c4)cnn3c21`, the “% Inhibition” value is given as 6%.

Turning to `COCC[C@](C)(O)CNC(=O)Nc1ccccc1`, the “% Inhibition” value stood at 1%.

Consider `CC1(C)CCC(Nc2ccc(C(N)=O)nn2)CC1`, for which the “% Inhibition” value was found to be 70%.

In the case of `O=C(C[C@H]1CCN(C(=O)c2cc(F)ccc2F)C1)NC1CC1`, the “% Inhibition” value is given as -2%.

`Cc1nn(C)cc1-c1nnc(-c2ccccc2)o1`: the “% Inhibition” value is given as -17%.

For the compound `O=C(Cc1ccc(N(Cc2cccc(F)c2)C(=O)C2CCCC2)cc1)NCCN1CCCC1`, the “% Inhibition” value is 21%.

On to `O=C(c1coc(-c2ccccc2)n1)N1CCc2cc(Br)ccc21`, for which the “% Inhibition” value is -4%.

Regarding `Cc1cnc(C(=O)N2CCC[C@H]2c2nc(C3CCOCC3)no2)cn1`, the “% Inhibition” value worked out at 0%.

Regarding `Clc1cccc(CNc2cc(-c3ccco3)n[nH]2)c1`, the “% Inhibition” value worked out at -7%.

As to `CCOc1ccc(NC(=O)Cn2cnc3c(-c4cccc(OC)c4)cn(C)c3c2=O)cc1`, the “% Inhibition” value is recorded as -1%.

`CCc1nnc(COC(=O)c2csc(NC)n2)o1`: the “% Inhibition” value is 6%.

Regarding `S=c1cc(-c2ccccc2)n(Cc2ccco2)c2c1CCCC2`, the “% Inhibition” value was determined as 38%.

Take `C=C1C(C)C2C(Cc3c[nH]c4ccccc34)NC(=O)C23C(=O)CC(O)C(O)CC(C)C/C=C/C3C1O` (configuration not stated): the “% Inhibition” value is reported as 44%.

For the compound `C#CCN1C(=O)N[C@@](CC)(C(C)C)C1=O`, the “% Inhibition” value is listed as 10%.

On to `O=C1CN(C(=O)Cc2c(F)cccc2Cl)C2(CCCC2)CN1`, for which the “% Inhibition” value was -11%.

With `COc1cccc(NC(=O)c2ccccc2C(=O)OCCN2CCOCC2)c1`, the “% Inhibition” value was -2%.

`COc1ccccc1N(Cc1ccccc1)C1=NC(=[N+](Cc2ccccc2)c2ccccc2OC)c2ccccc21`: the “% Inhibition” value was 74%.

With `O=C(Cc1ccc(F)cc1F)N1CCc2[nH]nc(C(=O)N3CCN(c4ccccc4)CC3)c2C1`, the “% Inhibition” value is recorded as 3%.

`CC[C@H](C)NS(=O)(=O)c1cccc(N)c1`: the “% Inhibition” value is listed as -4%.

Consider `O=C(NCCc1c(Cl)cccc1Cl)[C@@H]1CCCc2[nH]cnc21`, for which the “% Inhibition” value stood at -2%.

Turning to `CCOC(=O)c1sc(NC)nc1C(F)(F)F`, the “% Inhibition” value is -19%.

Regarding `O=C(Nc1cccnc1)c1ccc(-c2ccc(Cl)c(Cl)c2)o1`, the “% Inhibition” value was determined as 91%.

`CCc1cc(C(=O)N2CCC3(CC2)C[C@H](c2ccccc2)C(=O)N3C)no1`: the “% Inhibition” value is reported as -8%.

On to `Cn1c(Cc2n[n+]3c(-c4ccccc4)cc(-c4ccccc4)nc3n2C)n[n+]2c(-c3ccccc3)cc(-c3ccccc3)nc12`, for which the “% Inhibition” value amounted to 99%.

For `Cc1cccnc1NC(=O)OC(C)(C)C`, the “% Inhibition” value is listed as 0%.

For `CCCn1c(C)nnc1COC(=O)c1ncoc1C`, the “% Inhibition” value is recorded as -5%.

For the compound `O=C(NC1CCCCC1)c1cc2c(Cl)ccc3c2n1CCO3`, the “% Inhibition” value worked out at -10%.

As for `CC(C)OC(=O)N(CCOC(=O)Nc1cccc(Cl)c1)CCOC(=O)Nc1cccc(Cl)c1`, the “% Inhibition” value is -15%.

For the compound `CS(=O)(=O)N(CCCC(=O)NCc1ccc2c(c1)OCO2)c1ccc(F)cc1`, the “% Inhibition” value was -2%.

Consider `CC(C)C(=O)N1CC[C@H](CC(=O)NCc2ccncc2)C1`, for which the “% Inhibition” value is reported as 0%.

Take `Cc1ccc(S(=O)(=O)N2CC[C@H](CC(=O)NCc3ccccc3)C2)c(C)c1`: the “% Inhibition” value is listed as -17%.

As to `COc1ccc(NC(=O)CN2N=C(C(=O)Nc3ccccc3)CCC2=O)cc1`, the “% Inhibition” value came out at -15%.

For `CNC(=O)c1cc(N2CCN(c3ncc(C(F)(F)F)cc3Cl)CC2)ccc1NC(=O)c1ccccc1Cl`, the “% Inhibition” value amounted to 7%.

`O=c1cc2n(c(=O)[nH]1)CC(c1ccccc1)=NN2`: the “% Inhibition” value was determined as 4%.

For the compound `Cc1ccc(CN2CCN(CC(=O)NC3CCCCC3C)C2=O)cc1` (configuration not stated), the “% Inhibition” value was -10%.

As for `CCCC[C@H](CC)C(=O)Nc1ccccc1C`, the “% Inhibition” value is 7%.

On to `Cc1c(N=C2NC3(CCCCC3)Cc3ccccc32)c(=O)n(C)n1-c1ccccc1`, for which the “% Inhibition” value was -1%.

Turning to `NC(=O)C1CCN(CCC(=O)N2CCc3cc4ccc3[C@@H]2c2cccc(c2)OCCCNC(=O)c2cc(ccc2O)O4)CC1`, the “% Inhibition” value amounted to 96%.

Regarding `CCn1cc(NC(=O)CCn2ncc3c(Cl)cccc32)cn1`, the “% Inhibition” value is -6%.

For the compound `Cc1ccccc1S(=O)(=O)NCc1nnc(C(=O)Nc2ccc(F)cc2F)s1`, the “% Inhibition” value is on record as -5%.

In the case of `CCn1nccc1C(=O)NC1CCN(c2nnc3ccc(Cl)cn23)CC1`, the “% Inhibition” value was determined as 0%.

For the compound `O=C(Nc1cccc2cccnc12)N1CCOCC1CC(O)c1cccs1` (configuration not stated), the “% Inhibition” value is 0%.

As to `Cc1ccc(S(=O)(=O)c2c(C)cc(-c3ccccc3)nc2N2CCOCC2)cc1`, the “% Inhibition” value was 0%.

In the case of `O=C(NC1CCCCCC1)c1cn(CC2(O)CCN(Cc3ccccc3)CC2)nn1`, the “% Inhibition” value is reported as -4%.

Consider `O=c1cc(COc2ccc(F)c(F)c2)nc2sccn12`, for which the “% Inhibition” value is on record as 3%.

Take `Cc1cccc(NS(=O)(=O)c2cc(C(=O)NCc3ccc4c(c3)OCO4)ccc2Cl)c1C`: the “% Inhibition” value is listed as 5%.

Regarding `Cc1ccc(NC(=O)c2cn(CC3(O)CCN(Cc4ccccc4)CC3)nn2)c(C)c1`, the “% Inhibition” value is 1%.

Turning to `CC[C@@H](CO)NC(=O)Nc1cccc(C)c1`, the “% Inhibition” value was 5%.

`COc1ccc(C2CC(c3ccccc3)N(C(C)=O)c3ncnn32)cc1` (configuration not stated): the “% Inhibition” value is -9%.

As to `COC(=O)c1ccc(C)c(NC(=O)c2ocnc2C2CC2)c1`, the “% Inhibition” value amounted to 2%.

As for `Cc1ccc(N2C[C@@H](c3nnc(NC(=O)Cc4ccc(Cl)cc4)o3)CC2=O)cc1`, the “% Inhibition” value was -13%.

With `COc1ccc(N(Cc2ccc(F)cc2)S(=O)(=O)c2ccc3nncn3c2)cc1`, the “% Inhibition” value was -13%.

In the case of `COc1ccc2[nH]c3c(c2c1)CC(C(=O)O)NC3c1ccc(OC)c(CN2CCN(c3ccccc3F)CC2)c1` (configuration not stated), the “% Inhibition” value amounted to 76%.

Regarding `c1ccc(-c2nc(C[n+]3ccc4c(c3)CCCC4)cs2)cc1`, the “% Inhibition” value came out at 57%.

Regarding `O=C1O[C@@H](CO)CN1c1cccc(F)c1`, the “% Inhibition” value was -4%.

Consider `CC(C)CCn1nnnc1[C@]1(N(C)C)CCCN(C(=O)c2cccn2C)C1`, for which the “% Inhibition” value turned out to be 88%.

For `CC(C)(C)OC(=O)N1CCN(C[C@H]2CN(c3ccc(F)cc3)C(=O)O2)CC1`, the “% Inhibition” value stood at -11%.

`O=c1nc2n(nc1-c1ccccc1)C1(CCC1)Nc1ccccc1-2`: the “% Inhibition” value was found to be 74%.

Take `CCN(CCO)S(=O)(=O)c1ccc2c(c1)CCO2`: the “% Inhibition” value was -7%.

`CCN(CC)C(=O)c1cnc2snc(C)c2c1N1CCC(C(=O)Nc2c(C)cc(C)cc2C)CC1`: the “% Inhibition” value was determined as 57%.

For the compound `COc1cccc(N2C(=O)C[C@]3(CC3(c3ccccc3)c3ccccc3)C2=O)c1`, the “% Inhibition” value is on record as 39%.

`O=C1NC(=O)C2(CCN(C(=O)C3CC4CCC3C4)CC2)N1` (configuration not stated): the “% Inhibition” value was found to be -7%.

For the compound `CCc1ccc(CN2CCC[C@H](c3ncc[nH]3)C2)nc1`, the “% Inhibition” value was 52%.

For `COc1ccc(N2CCN(c3nccn4nc(-c5ccc(OC)c(OC)c5)cc34)CC2)cc1`, the “% Inhibition” value is -10%.

For `Cc1nn(-c2ncccn2)c2c1[C@@H](c1ccccc1)CC(=O)N2`, the “% Inhibition” value is -16%.

For the compound `COc1ccnc(CN2CCC[C@H](c3nc(-c4ccccc4)c[nH]3)C2)c1OC`, the “% Inhibition” value amounted to 67%.
